# Source: PubChem (several laboratories)
# Mtb bLac sens – beta-lactam sensitization of Mtb H37Rv, H37Rv. M. tuberculosis H37Rv growth with meropenem, percent inhibition. AID 434955, 2010. 330,000 tested, 0.27% active. inhibition, % at 25 µM;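 note: growth measured after seven days incubation then overnight dye step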
# MazF activator – activators of E. coli MazEF toxin-antitoxin RNase, primary screen, biochemical, fluorescence, uHTS; Endoribonuclease toxin MazF (Escherichia coli (strain K12)), P0AE70; FAM/BHQ RNA-DNA oligo cleavage fluorescence, 5 h; activation, % at 20 µM; 350,000 tested, 0.32% active; AID 504720, 2011; in the data active = activation above about 50%
# Target sequence (P0AE70 whole entry, looked up): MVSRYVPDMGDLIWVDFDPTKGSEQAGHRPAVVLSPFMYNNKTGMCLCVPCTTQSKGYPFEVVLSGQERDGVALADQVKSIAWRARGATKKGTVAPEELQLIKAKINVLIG
# FBA Mtb inh – Mtb FBA enzyme inhibitors, primary screen, biochemical, fluorescence, strain H37Rv | inhibition, % at 1 µM | 360,000 tested, 2.3% active | purified M. tuberculosis FBA, fluorescence read-out; in the data active = inhibition above about 27%
# CCHFV vOTU inh – CCHFV vOTU protease inhibitors, primary screen, biochemical, Pep-AMC substrate, fluorescence; inhibition, % at 11.5 µM; 370,000 tested, 0.55% active; Crimean-Congo hemorrhagic fever virus L polyprotein viral ovarian tumor (vOTU) protease …; in the data active = inhibition above about 30%
# GDH-TPI counter-1 – GDH-TPI coupling enzyme inhibitors, primary screen, artefact control for M. tuberculosis FBA inhibitor project, biochemical, absorbance, full deck; 360,000 tested, 1.2% active; AID 588335, 2011; GDH-TPI coupled enzyme counterscreen, NADH absorbance; inhibition, % at 4.8 µM; in the data active = inhibition above about 30%
# Mtb FBA inh conf – M. tuberculosis aldolase blockers, biochemical, fluorescence, strain H37Rv, confirmation | shares compounds with FBA Mtb inh | purified M. tuberculosis FBA, fluorescence read-out | inhibition, % at 1 µM | 5,600 tested, 78% active; in the data active = inhibition above about 27%
# GDH-TPI counter-2 – GDH-TPI coupling enzyme inhibitors, artefact control for M. tuberculosis FBA inhibitor project, biochemical, fluorescence, high throughput; shares compounds with FBA Mtb inh; GDH-TPI coupled enzyme counterscreen; inhibition, % at 1 µM; 5,600 tested, 81% active; AID 652141, 2013; in the data active = inhibition above about 10%
# GDH-TPI dose – GDH-TPI coupling enzyme inhibitors, dose response, artefact control for M. tuberculosis FBA inhibitor project, biochemical, fluorescence, IC50. shares compounds with FBA Mtb inh. GDH-TPI coupled enzyme assay, artifact counterscreen. IC50, µM. 170 tested, 79% active
# Numbers stand for hits; - = inactive; . = no result given; + = active, no number. An excerpt weighted towards active compounds, which were near 4% of everything screened. Unless noted, the rule behind the calls is not given here.
SMILES,Mtb bLac sens,MazF activator,FBA Mtb inh,CCHFV vOTU inh,GDH-TPI counter-1,Mtb FBA inh conf,GDH-TPI counter-2,others
CC1=CC2=NC(=O)CC(C)(C(=O)N(CC(=O)NC(C)(C)C)Cc3cccs3)N2C=C1 (stereo not given),-,-,101,-,-,149,125,
CCCC[n+]1ccn(-c2nc3ccccc3nc2[N-]S(=O)(=O)c2ccc(C)cc2)c1,-,-,-,-,-,.,.,
CCOC(=O)c1[nH]c2cc3c(cc2c1NC(=O)CN1CCc2ccccc2C1)OCO3,-,-,80.8,-,-,-,-,GDH-TPI dose=1.32
Cc1ccc(CNS(=O)(=O)c2ccc(-c3cnc(C4CC4)o3)cc2)cc1,-,-,41,-,-,40,25,
COc1cccc2c(=O)cn[nH]c12,-,-,76,-,-,-,-,
O=S1(=O)c2ccc(Br)cc2OC[C@@H](Cc2ccccc2)N1Cc1cn(CCC2OCCO2)nn1,.,.,.,-,.,.,.,
CCCc1cc(=O)oc2c(C)c(OCc3nn[nH]n3)ccc12,-,-,50.2,-,-,-,-,
COCc1cc(=O)n2[nH]c(-c3ccccc3)cc2n1,-,-,33,-,-,+,+,
CCOC(=O)[C@]12CCCC3=C1N(CCC3)C(=O)[C@@H](CC(=O)NCc1ccc(C)o1)C2,.,.,.,-,.,.,.,
CCn1ncc(-c2ccnc3cc(C(=O)O)nn23)c1C,-,-,68.0,-,-,137.4,130.9,
CNC(=O)c1c(Cl)cnn1-c1ccccc1,-,-,-,-,-,.,.,
COc1ccc(-c2nnn(Cc3ccccc3)n2)cc1OC,-,-,-,-,-,.,.,
COc1ccc(C(=O)c2sc3nc(-c4ccc(OC)cc4)ccc3c2N)cc1,-,-,33.9,-,-,27.9,31.0,
Cc1ccc(-c2nn(-c3ccccc3)cc2CO)o1,-,-,33,-,-,76,54,
COc1ccc(CC(=O)Nc2cccc(-c3cn4ccccc4n3)c2)cc1,-,-,30.9,-,-,122.7,85.8,
COc1ccccc1C(O)c1ncc(-c2cccc3ccccc23)[nH]1 (stereo not given),.,.,60.3,-,-,+,+,
N#Cc1nc(-c2ccc(F)cc2)oc1NCCCn1ccnc1,-,.,.,.,.,.,.,
Cc1cccc(-c2nc(C#N)c(NC3CCCCC3)o2)c1,-,-,95.9,-,-,34.6,27.0,
COc1cc(-c2nc(CCNC(=O)c3ccco3)cs2)cc(OC)c1OC,-,-,37,-,-,139,112,
Cn1c(=O)c(-c2ccccc2)cc2ccccc21,.,-,-,-,-,.,.,
CCN(CC(=O)Nc1c(F)cccc1F)C(=O)c1cccnc1Sc1ccccc1,-,-,-,-,-,.,.,
COC(=O)C1CN(Cc2ccc(F)cc2)CCS(=O)(=O)N1Cc1cn(Cc2ccc(Cl)cc2)nn1 (stereo not given),.,.,.,-,.,.,.,
N#Cc1nc(-c2ccco2)oc1N1CCc2ccccc2C1,-,-,46,-,-,52,39,
O=C(C1CCC1)N1CCc2cc(S(=O)(=O)N3CCN(c4ccccc4F)CC3)ccc21,.,.,.,-,.,.,.,
S=c1[nH]nc(-c2n[nH]c3c2CCC3)n1N=Cc1ccc(Br)s1,.,.,.,-,.,.,.,
CCCNC(=O)N1CC[C@H]2[C@@H]1c1cc(-c3ccc(F)cc3)ccc1N(C)[C@H]2CO,.,.,.,-,.,.,.,
CC1=C(C#N)C(c2cccnc2)C2=C(CC(c3ccc(Cl)cc3)CC2=O)N1 (stereo not given),-,-,70,-,-,-,-,
